Data reported in PubChem BioAssay (NCI).
About 79,000 compounds went through this panel and 15% of them were active in at least one assay; those are over-represented in the sample as a whole. The source made the active and inactive calls. Cut-off read from the data, not from the text of the source: active = growth inhibition above about 70%; inactive = the rest. Where a SMILES comes first, the peptide text is derived from it. [ ]: non-standard residue; d: D form. Nva = CCC[CH](N)C(=O)O

Experiment: NCI Yeast Anticancer Drug Screen. Data for the mlh1 rad18 strain (AID 175)
Settings: S. cerevisiae mlh1 rad18 strain growth inhibition; at 50.0 µM (retest, dose inferred, filed as 5.0); hits give high values
Procedure, shortened: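 Compound-treated yeast growth, normalised to vehicle controls. Strain bears defined DNA repair mutations.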
In the case of `O=[N+]([O-])c1ccc(-c2ccc(-c3csc(Nc4ccccc4)n3)o2)cc1`, the growth inhibition is reported as 97% (active). In the case of `C1=C(C2=C[P+](c3ccccc3)(c3ccccc3)C=C(c3ccccc3)O2)OC(c2ccccc2)=C[P+]1(c1ccccc1)c1ccccc1`, the growth inhibition is reported as 6% (inactive). In the case of `Cc1ccc(C2C(O)=C(c3ccccc3)Sc3ccc(C)cc32)cc1` (stereo not given), the growth inhibition is reported as 81% (active). In the case of `CCc1n[nH]c(CC)c1CCCCCCOc1ccc(OC)cc1Cl`, the growth inhibition is reported as 73% (active). With `C=C1CC[C@H]2C(C)=CC[C@@H]3[C@H](OC(=O)[C@H]3CN3CCN(c4ccc(C)c([N+](=O)[O-])c4)CC3)[C@@H]12` the growth inhibition was 72% (active). In the case of `C(CCCCCN1CCCCC1)CCCCN1CCCCC1`, the growth inhibition is reported as 10% (inactive). For `CN(Cc1cnc2nc(N)nc(N)c2n1)c1ccc(C(=O)NC(CCC(=O)O)C(=O)O)cc1C(F)(F)F` (stereo not given), the growth inhibition was 86% (active). In the case of `CC(C(=O)O)C(N)C(=O)O` (stereo not given), the growth inhibition is reported as 3% (inactive). In the case of `CCCCCCCCCCN(CCCCCCCCCC)C1CC(OC2CC(O)(C(O)CO)Cc3c(O)c4c(c(O)c32)C(=O)c2c(OC)cccc2C4=O)OC(C)C1O` (stereo not given), the growth inhibition is reported as 87% (active). For `COc1ccc(OCC(O)CN2CCN(c3cccc(Cl)c3)CC2)cc1` (stereo not given), the growth inhibition was 31% (inactive). With `O=C(O)c1ccccc1C(=O)c1ccc2c(c1)Cc1ccccc1-2` the growth inhibition was 26% (inactive). In the case of `Cc1cc(C2c3ccccc3-c3ccccc32)cc(C)c1O`, the growth inhibition is reported as 18% (inactive). In the case of `CC(C)(C)c1cc(Cl)c(O)c(Cc2cc(C(C)(C)C)cc(Cl)c2O)c1`, the growth inhibition is reported as 85% (active). In the case of `COc1cccc(/C=C/C(C)=O)c1OC`, the growth inhibition is reported as 7% (inactive). With `Cc1nc2c(cnn2C)cc1CCc1ccccc1` the growth inhibition was 39% (inactive). For `O=C1C(C(O)(C(F)(F)Cl)C(F)(F)Cl)CCCC1C(O)(C(F)(F)Cl)C(F)(F)Cl` (stereo not given), the growth inhibition was 99% (active). In the case of `C=CCNCCC1CCCCCC1`, the growth inhibition is reported as 97% (active). In the case of `CCCC(N)C(=O)NC(C(=O)O)C(C)C` (stereo not given) (H-[Nva]-Val-OH; configuration not given here), the growth inhibition is reported as -9% (inactive). In the case of `Cc1cc(N)c2cc(NC(=O)Nc3ccc4nc(C)cc(N)c4c3)ccc2n1`, the growth inhibition is reported as 99% (active). In the case of `COc1ccc(N=Cc2ccccc2O)cc1`, the growth inhibition is reported as -45% (inactive). With `Cc1cc(Br)c2ccccc2c1N` the growth inhibition was 44% (inactive). For `c1ccc(-c2cc(Nc3ccc4c(c3)OCO4)c3cc(C4CCCCC4)ccc3n2)cc1`, the growth inhibition was 94% (active). In the case of `CCCCCCCCc1cc[n+](C2=C([O-])c3ccccc3C(=O)C2=O)cc1`, the growth inhibition is reported as 99% (active). For `CCCCCCCCCCCc1nnc(N)o1`, the growth inhibition was 94% (active). With `O=C1OC(OCC#CCOC2OC(=O)C(Cl)=C2Cl)C(Cl)=C1Cl` (stereo not given) the growth inhibition was 99% (active). With `O=S(=O)(O)CC[S][Sn]([S]CCS(=O)(=O)O)([c]1ccccc1)[c]1ccccc1` (tested in a mixture with another compound) the growth inhibition was 96% (active). For `CC(C)NC(=O)OCCS(=O)c1c(Cl)c(Cl)nn1C` (stereo not given), the growth inhibition was 56% (inactive). In the case of `CN1N=C2c3ccccc3CC[C@H]2C1c1cccc(O)c1` (stereo not given in full), the growth inhibition is reported as 82% (active). For `O=C1CSC(=S)N1/N=C/c1ccc(Cl)c([N+](=O)[O-])c1`, the growth inhibition was 91% (active). For `O=C(O)CCCCCCCCC(=O)CCl`, the growth inhibition was 98% (active). For `O=C(NC1CCN(Cc2ccccc2)CC1)c1ccccc1I`, the growth inhibition was 76% (active). In the case of `Cc1ccc(Nc2nc3c(s2)C(=O)c2ccccc2C3=O)cc1`, the growth inhibition is reported as 97% (active). For `O=C(/C=C/c1ccccc1)c1cc2c(cc1O)OCO2`, the growth inhibition was -1% (inactive). For `O=[N+]([O-])c1ccc(Sc2ccc([N+](=O)[O-])o2)o1`, the growth inhibition was 99% (active). With `CCCCCCCCN(CCCCCCCC)CC(O)c1cc(OCC)nc2ccccc12` (stereo not given) the growth inhibition was 95% (active). In the case of `CC(O)CCc1nc2ccccc2[nH]1` (stereo not given), the growth inhibition is reported as -8% (inactive). With `CCCCCCCCCCCCCCCCSC(=NC)NC` the growth inhibition was 98% (active). With `O=C(O)CCC(O)=C1S(=O)(=O)OCCOS1(=O)=O` the growth inhibition was -28% (inactive). In the case of `CCCCCCCCCCCCCCCCN`, the growth inhibition is reported as 98% (active). With `COC1=C(Br)C(=O)N/C1=C(\OC)c1ccccc1` the growth inhibition was 4% (inactive).
